We go through 14 compounds from PubChem BioAssay (NCI).

About 83,000 compounds went through this panel and 20% of them were active in at least one assay; those are over-represented in the sample as a whole.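 Method: cells in 96-well plates; compound added at one concentration; 48 h incubation; percent growth measured; values under 10 scored active.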 Unmarked numbers belong to inactive results. The source made the active and inactive calls.

Some test systems named below: HCT-15 colon; HT29 colon; SNB-75 CNS; U251 CNS; PC-3 prostate; SK-MEL-5 melanoma; UACC-62 melanoma; SK-MEL-28 melanoma; LOX IMVI melanoma; SNB-19 CNS.
Common to all, as to test: NCI-60 one-dose screen, 48 h (100 = growth as untreated, 0 = no growth, -100 = all killed)
Holding throughout (conditions): 10 µM unless noted

Consider `NC1=NC(=O)NC1(c1ccccc1)c1ccccc1`, for which the growth in the assay with HCT-15 colon was 97.5%; with HT29 colon it was 111%; with SNB-75 CNS it was 89.9%; in the assay with U251 CNS, 97.4%; in the assay with PC-3 prostate it was 94.3%; in the assay with SK-MEL-5 melanoma it was 95.9%. Moreover, the growth in the assay with UACC-62 melanoma was 101%; in the assay on SK-MEL-28 melanoma, 109%.
As for `CC(C)[C@H]1COC(=O)N1[C@@H]1C(=O)N([C@@H](CCC(=O)N2CCN(C3CCCC3)CC2)C(=O)N[C@@H]2CCCc3ccccc32)[C@@H]1/C=C/c1cccc(Cl)c1`, the growth in the assay with HCT-15 colon was 34.1%; with HT29 colon, 13%; with SNB-75 CNS it was 92%; with U251 CNS, 46.6%; with PC-3 prostate, 25.7%; with SK-MEL-5 melanoma it was 11.7%. Moreover, the growth with UACC-62 melanoma is 67.8%; in the assay on LOX IMVI melanoma, -18.3% (active); in the assay on SK-MEL-28 melanoma, 71.7%.
With `CCCCCCCCCCCCNC(=S)N/N=C/c1ccccc1O`, the growth in the assay on HCT-15 colon was 56.9%; in the assay with HT29 colon, 36.6%; with SNB-75 CNS, 81.1%; with U251 CNS it was 78.4%; in the assay with PC-3 prostate it was 69.5%; in the assay with SK-MEL-5 melanoma, 88.8%. The growth is 77.7% with UACC-62 melanoma and 93.3% in the assay on SK-MEL-28 melanoma.
As for `O=C1NC(=O)C(Cc2ccc(OCc3ccc(-c4cc(F)c(F)c(F)c4)cc3)cc2)S1` (configuration not stated), the growth with HCT-15 colon is 88.2%; in the assay on HT29 colon it was 107%; in the assay with SNB-75 CNS, 83.2%; with U251 CNS, 86.1%; with PC-3 prostate it was 71.4%; with SK-MEL-5 melanoma, 76.5%. Besides, the figures for the growth in the assay on UACC-62 melanoma, with LOX IMVI melanoma and with SK-MEL-28 melanoma were 56.2%, 77.4% and 102%, respectively.
As for `O=C1/C(=C\c2cn(CC(O)CN3CCCCC3)c3ccccc23)c2ccccc2N1c1c(Cl)cccc1Cl` (configuration not stated), the growth with HCT-15 colon is -72.8% (active); in the assay with HT29 colon, -85% (active); in the assay with SNB-75 CNS, -98.6% (active); with U251 CNS it was -93.8% (active); with PC-3 prostate it was -88.7% (active); in the assay with SK-MEL-5 melanoma, -100% (active). Further, the growth with UACC-62 melanoma is -84% (active); in the assay on LOX IMVI melanoma it was -85.1% (active); with SK-MEL-28 melanoma it was -94.4% (active).
`Cc1cccc(C[C@H](NC(=O)Nc2ccc(Cl)cc2F)C(=O)N[C@@H]2C(=O)N3C[C@H](OC(=O)CCN(C)C)C[C@H]3C(=O)N3CCCC[C@H]3C(=O)N[C@@H](C)C(=O)N3C[C@H](C)C[C@H]3C(=O)O[C@H]2C)c1`: the growth in the assay with HCT-15 colon is 64.8%; in the assay on HT29 colon it was 5.77% (active); with SNB-75 CNS it was 13.5%; with U251 CNS, 22.9%; with PC-3 prostate it was 16.7%; in the assay on SK-MEL-5 melanoma it was 6.65% (active). Besides, the results for the growth in the assay on UACC-62 melanoma, in the assay on LOX IMVI melanoma and in the assay on SK-MEL-28 melanoma were 13.4%, 23.9% and 25.8%, respectively.
In the case of `C=C(C)[C@@H]1CC[C@]2(C(=O)NCCCCCCN(CCCN)CCCN)CC[C@]3(C)[C@H](CC[C@@H]4[C@@]5(C)CC[C@H](OCCCN)C(C)(C)[C@@H]5CC[C@]43C)[C@@H]12`, the growth is 81.8% [100 µM] in the assay with HCT-15 colon; 4.21% [100 µM] (active) in the assay with HT29 colon; 84.5% [100 µM] in the assay on SNB-75 CNS; -39.4% [100 µM] (active) in the assay with U251 CNS; 60.9% [100 µM] in the assay with PC-3 prostate; 85.9% [100 µM] with SK-MEL-5 melanoma. For the same compound, the growth is 120% [100 µM] with UACC-62 melanoma and 101% [100 µM] in the assay with SK-MEL-28 melanoma.
In the case of `COC(=O)[C@H](CC(C)C)NC(=O)NC(=O)NC(=O)CI`, the growth in the assay with HCT-15 colon is -36% (active); in the assay with HT29 colon, -43.2% (active); with SNB-75 CNS, 102%; in the assay with U251 CNS, 90.6%; in the assay with PC-3 prostate, 78.3%; in the assay with SK-MEL-5 melanoma, 92.6%. In addition, the growth is 86.4% with UACC-62 melanoma, -78.6% (active) in the assay on LOX IMVI melanoma and 89.6% in the assay on SK-MEL-28 melanoma.
Turning to `Nc1ccc(NC(=O)c2ccccc2)c2c1C(=O)c1ccccc1C2=O`, the growth with HCT-15 colon is 99%; in the assay on HT29 colon, 104%; with SNB-75 CNS it was 76%; with U251 CNS, 105%; in the assay on PC-3 prostate it was 87.2%; in the assay on SK-MEL-5 melanoma it was 94.2%. The growth with UACC-62 melanoma is 101%; with LOX IMVI melanoma, 109%; with SK-MEL-28 melanoma, 113%.
Take `N/C(=N\c1nc2ccccc2[nH]1)NC(=O)Cc1cccc2ccccc12`: the growth in the assay on HCT-15 colon was 71.7%; in the assay on HT29 colon, 83.5%; in the assay on SNB-19 CNS, 87.6%; in the assay with U251 CNS, 80.6%; with PC-3 prostate, 80%; with SK-MEL-5 melanoma, 82.2%. Also, the growth was 81.8% with UACC-62 melanoma, 81.4% in the assay on LOX IMVI melanoma and 86.9% in the assay on SK-MEL-28 melanoma.
Consider `C=C(C)[C@@H]1CC[C@]2(C(N)=O)CC[C@]3(C)[C@H](CC[C@@H]4[C@@]5(C)C/C(=C/c6cccnc6)[C@H](O)C(C)(C)[C@@H]5CC[C@]43C)[C@@H]12`, for which the growth with HCT-15 colon was 18.7% [100 µM]; with HT29 colon it was -20.5% [100 µM] (active); with SNB-75 CNS it was 47.1% [100 µM]; in the assay on U251 CNS, 24.6% [100 µM]; with PC-3 prostate, 21.1% [100 µM]; in the assay on SK-MEL-5 melanoma, -78.1% [100 µM] (active). The growth with UACC-62 melanoma was 24.8% [100 µM]; in the assay with LOX IMVI melanoma, -35.9% [100 µM] (active); in the assay on SK-MEL-28 melanoma, 26.5% [100 µM].
Consider `CCCC[C@@H](C=O)NC(=O)[C@H](CC(C)C)NC(=O)[C@H](CC(C)C)NC(=O)OCc1ccccc1`, for which the growth with HCT-15 colon was 8.85% (active); in the assay with HT29 colon, -19.4% (active); in the assay with SNB-75 CNS, -45.1% (active); in the assay with U251 CNS, 5.84% (active); in the assay on PC-3 prostate, 5.37% (active); in the assay on SK-MEL-5 melanoma it was -71% (active). For the same compound, the values for the growth in the assay with UACC-62 melanoma, with LOX IMVI melanoma and with SK-MEL-28 melanoma were -38% (active), -65.2% (active) and -21.7% (active), respectively.
In the case of `O=C1COCCN1c1ccc(NCc2cn(Cc3ccccc3)c3ccccc23)cc1`, the growth with HCT-15 colon is 90.7%; in the assay with HT29 colon it was 109%; with SNB-75 CNS, 81.7%; with U251 CNS it was 86.8%; with PC-3 prostate, 89%; in the assay with SK-MEL-5 melanoma it was 91.5%. Also, the growth with UACC-62 melanoma was 21.6%; in the assay on LOX IMVI melanoma, 92%; in the assay with SK-MEL-28 melanoma it was 102%.
Take `Cc1ccccc1-n1nnc(C(=O)Nc2nc3ccc(F)cc3s2)c1C`: the growth in the assay with HCT-15 colon was 61.1%; in the assay with HT29 colon, 73.2%; in the assay on SNB-75 CNS it was 64%; in the assay on U251 CNS, 76.8%; in the assay on SK-MEL-5 melanoma, 24.5%; in the assay on UACC-62 melanoma, 59.2%. Besides, the values for the growth in the assay with LOX IMVI melanoma and in the assay with SK-MEL-28 melanoma were 75% and 57.3%, respectively.
